# In the supplement of paper PMC3342239:
# Structures can show the parent of a compound that is named as a salt.
# Tested on: Saccharomyces cerevisiae
# Test: fraction of cells in G1 phase (DNA content, flow cytometry); higher = more cells with unreplicated DNA (G1 delay)
# Details: temperature: 30 C; YPD; BY4741 PDR5+ SNQ2+; drug added to: actively dividing cells; 4.33 h
# Experimental: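 S. cerevisiae cultures in YPD at 30°C were treated with each drug of the Enzo FDA-approved library at 20 µg/ml (final µM given per drug). Cells were fixed after 6–7 h (S1) or 6 h (S2), or after 4.33 h for BY4741 (S3), then stained with SYTOX Green. %G1 is the Dean-Jett-Fox G1 peak area divided by the G1+G2/M peak areas, written as a fraction and averaged over at least two independent experiments. DMSO reference: mean ~0.49; >0.60 is called High G1 and <0.3876 Low G1. Scale: lower means mitotic delay.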
row,Compound,fraction of cells in G1 phase
1,C[C@@H]1CC[C@H]2[C@@H](C)C(=O)O[C@@H]3O[C@@]4(C)CC[C@@H]1[C@]32OO4 [Artemisinin] (70.8367 µM),0.5
2,C[C@]12CC[C@H](O)CC1=CC[C@@H]1[C@@H]2CC[C@]2(C)C(=O)CC[C@@H]12 [Dehydroepiandrosterone] (69.34 µM),0.501
3,CC1C=CC=CCCC=CC=CC=CC=CC(OC2OC(C)C(O)C(N)C2O)CC2OC(O)(CC(O)C(O)CCC(O)CC(O)CC(O)CC(=O)OC(C)C(C)C1O)CC(O)C2C(=O)O (stereo not given) [Nystatin] (21.5955 µM),0.549
4,CCCCC(C#N)(Cn1cncn1)c1ccc(Cl)cc1 (stereo not given) [Myclobutanil] (69.2563 µM),0.536

# Same assay, conditions: temperature: 30 C; YPD; JTY2953 pdr5 snq2 (sensitized); drug added to: actively dividing cells; 6 h
row,Compound,fraction of cells in G1 phase
1,C[C@@H]1CC[C@H]2[C@@H](C)C(=O)O[C@@H]3O[C@@]4(C)CC[C@@H]1[C@]32OO4 [Artemisinin] (70.8367 µM),0.691
2,C[C@]12CC[C@H](O)CC1=CC[C@@H]1[C@@H]2CC[C@]2(C)C(=O)CC[C@@H]12 [Dehydroepiandrosterone] (69.34 µM),0.719
3,CC1C=CC=CCCC=CC=CC=CC=CC(OC2OC(C)C(O)C(N)C2O)CC2OC(O)(CC(O)C(O)CCC(O)CC(O)CC(O)CC(=O)OC(C)C(C)C1O)CC(O)C2C(=O)O (stereo not given) [Nystatin] (21.5955 µM),0.699
4,CCCCC(C#N)(Cn1cncn1)c1ccc(Cl)cc1 (stereo not given) [Myclobutanil] (69.2563 µM),0.766

# Same assay, conditions: temperature: 30 C; YPD; JTY2953 pdr5 snq2 (sensitized); drug added to: cultures diluted from stationary phase; 6-7 h
row,Compound,fraction of cells in G1 phase
1,COc1ccc2c(c1)[C@]13CCCC[C@@H]1[C@H](C2)N(C)CC3 [Dextromethorphan HBr] (73.6903 µM),0.503
2,C[C@@H]1CC[C@H]2[C@@H](C)C(=O)O[C@@H]3O[C@@]4(C)CC[C@@H]1[C@]32OO4 [Artemisinin] (70.8367 µM),0.613
3,O=C(O)CCCc1ccc(N(CCCl)CCCl)cc1 [Chlorambucil] (65.7421 µM),0.456
4,Cc1c(N)nc(C(CC(N)=O)NCC(N)C(N)=O)nc1C(=O)NC(C(=O)NC(C)C(O)C(C)C(=O)NC(C(=O)NCCc1nc(-c2nc(C(=O)NCCC[S+](C)C)cs2)cs1)C(C)O)C(O[C@@H]1O[C@@H](CO)[C@@H](O)[C@H](O)[C@@H]1O[C@H]1O[C@H](CO)[C@@H](O)[C@H](OC(N)=O)[C@@H]1O)c1cnc[nH]1 (stereo not given in full) [Bleomycin sulfate] (14.1285 µM),0.924
5,COc1ccc2c(c1)[nH]c1c(C)nccc12 [Harmine] (94.227 µM),0.474
6,CC(C)(C)NCC(O)c1cc(Cl)c(N)c(Cl)c1 (stereo not given) [Clenbuterol] (72.1511 µM),0.498
7,C[N+](C)(C)CCCCCCCCCC[N+](C)(C)C [Decamethonium 2Br] (77.371 µM),0.472
8,C[C@]12CC[C@H](O)CC1=CC[C@@H]1[C@@H]2CC[C@]2(C)C(=O)CC[C@@H]12 [Dehydroepiandrosterone] (69.34 µM),0.633
9,CN1[C@@H]2C[C@@H](OC(=O)[C@H](CO)c3ccccc3)C[C@H]1[C@@H]1O[C@@H]12 [Scopolamine HBr] (65.928 µM),0.464
10,CN(C)[C@@H]1C(=O)C(C(N)=O)=C(O)[C@@]2(O)C(=O)C3=C(O)c4c(O)cccc4[C@@](C)(O)[C@H]3C[C@@H]12 [Tetracycline] (44.9999 µM),0.471
11,CC1C=CC=CCCC=CC=CC=CC=CC(OC2OC(C)C(O)C(N)C2O)CC2OC(O)(CC(O)C(O)CCC(O)CC(O)CC(O)CC(=O)OC(C)C(C)C1O)CC(O)C2C(=O)O (stereo not given) [Nystatin] (21.5955 µM),0.665
12,CC[C@@H](C(N)=O)N1CCCC1=O [Levetiracetam] (117.5 µM),0.529
13,Cc1cccc(C)c1NC1=NCCCS1 [Xylazine HCl] (90.7693 µM),0.506
14,COc1ccc(C(CN(C)C)C2(O)CCCCC2)cc1 (stereo not given) [Venlafaxine HCl] (72.0954 µM),0.453
15,CCN(C)C(=O)Oc1cccc([C@H](C)N(C)C)c1 [Rivastigmine] (79.8902 µM),0.504
16,CO[C@]12C[C@@H](COC(=O)c3cncc(Br)c3)CN(C)[C@@H]1Cc1cn(C)c3cccc2c13 [Nicergoline] (41.2884 µM),0.481

row,Compound,fraction of cells in G1 phase
1,C=C1C[C@@H]2[C@H](CC[C@]3(C)C(=O)CC[C@@H]23)[C@@]2(C)C=CC(=O)C=C12 [Exemestane] (67.4764 µM),0.567
2,CN1C[C@H](C(=O)N[C@]2(C)O[C@@]3(O)[C@@H]4CCCN4C(=O)[C@H](Cc4ccccc4)N3C2=O)C=C2c3cccc4[nH]cc(c34)C[C@H]21 [Ergotamine D-tartrate] (34.3833 µM),0.499
3,O=c1[nH]c2ccccc2n1CCCN1CCC(n2c(=O)[nH]c3cc(Cl)ccc32)CC1 [Domperidone] (46.957 µM),0.505
4,CC[C@@H](CO)NC(=O)[C@@H]1C=C2c3cccc4c3c(cn4C)C[C@H]2N(C)C1 [Methysergide] (56.5822 µM),0.48
5,CCCN1C[C@H](CSC)C[C@@H]2c3cccc4[nH]cc(c34)C[C@H]21 [Pergolide mesylate] (63.5937 µM),0.489
6,O=C1CC[C@@]2(O)[C@H]3Cc4ccc(O)c5c4[C@@]2(CCN3CC2CC2)[C@H]1O5 [Naltrexone HCl] (58.5805 µM),0.509
7,CC(C)NCC(O)c1ccc(N)c(C#N)c1 (stereo not given) [Cimaterol] (91.2039 µM),0.493
8,CN1C[C@H](C(=O)N[C@]2(C)O[C@@]3(O)[C@@H]4CCCN4C(=O)[C@H](Cc4ccccc4)N3C2=O)C[C@@H]2c3cccc4[nH]cc(c34)C[C@H]21 [Dihydroergotamine mesylate] (34.2646 µM),0.527
9,C[C@@H]1CN([C@H]2CC[C@](C#N)(c3ccc(F)cc3)CC2)CC[C@]1(C(=O)O)c1ccccc1 [Levocabastine HCl] (47.5588 µM),0.468
10,CCCCC(C#N)(Cn1cncn1)c1ccc(Cl)cc1 (stereo not given) [Myclobutanil] (69.2563 µM),0.667
11,O=C1CCCN1CC#CCN1CCCC1 [Oxotremorine sesquifumarate] (96.9509 µM),0.542
12,CC(C)[C@@]1(NC(=O)[C@@H]2C[C@@H]3c4cccc5[nH]cc(c45)C[C@H]3N(C)C2)O[C@@]2(O)[C@@H]3CCCN3C(=O)[C@H](Cc3ccccc3)N2C1=O [Dihydroergocristine mesylate] (32.6932 µM),0.465
13,CC(CCc1ccccc1)NC(C)C(O)c1ccc(O)cc1 (stereo not given) [Buphenine] (59.5415 µM),0.512
14,COc1ccc(C(=O)N2CCCC2=O)cc1 [Aniracetam] (91.2233 µM),0.483
15,O=C(CCCN1CCC2(CC1)C(=O)NCN2c1ccccc1)c1ccc(F)cc1 [Spiperone] (50.5713 µM),0.484
16,O=P1(N(CCCl)CCCl)NCCCO1 (stereo not given) [Cyclophosphamide monohydrate] (76.6021 µM),0.501
